Our source for the Potency values is PubChem BioAssay (NCATS).

A short description of experiment [1]: Quantitative High-Throughput drug screen in 47 multiple myeloma cell lines against the NCATS MIPE library collection: Karpas417_ECACC cell viability assay (AID 1918961). Particulars: Karpas417 myeloma viability, CellTiter-Glo ATP luminescence, 48 h; viability (% of DMSO): at 45.8 µM (top of the series). The essentials: (§1)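 CellTiter-Glo ATP luminescence gave viability after 48 h compound treatment at 37C of 500 multiple myeloma cells per well. Normalisation used DMSO-only wells as 100% and media-only wells as 0% viability; primary qHTS of approved and investigational drugs.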
On the technique in general: Cellular ATP, detected with luciferase, serves as a proxy for viable cell number.

A short description of experiment [2]: Quantitative High-Throughput drug screen in 47 multiple myeloma cell lines against the NCATS MIPE library collection: KHM11_PLB cell viability assay (AID 1918962). Note: nearly all actives have a fitted effect of over 35% in size. The essentials:
(§2)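 Myeloma cells (500 per well) were exposed to MIPE 4.0 compounds by pin transfer and incubated 48 hours at 37C, 5% CO2. Viability was read as ATP by CellTiter-Glo luminescence, normalised to DMSO (100%) and media-only (0%) wells.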

The nature of experiment [3]: Quantitative High-Throughput drug screen in 47 multiple myeloma cell lines against the NCATS MIPE library collection: JIM3_ECACC cell viability assay (AID 1918963; note: nearly all actives have a fitted effect of over 35% in size). The essentials:
as §2

Experiment [4] is described as follows: Quantitative High-Throughput drug screen in 47 multiple myeloma cell lines against the NCATS MIPE library collection: JIM1_ECACC cell viability assay (AID 1918964). The essentials:
(§3)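 Luminescent ATP measurement with CellTiter-Glo gives viability, scaled between DMSO-only wells (100%) and media-only wells (0%). Cells, 500 per well, faced library compounds for 48 hours at 37C.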

Experiment [5] in a line: Quantitative High-Throughput drug screen in 47 multiple myeloma cell lines against the NCATS MIPE library collection: INA6_PLB cell viability assay (AID 1918965; note: nearly all actives have a fitted effect of over 55% in size). Put shortly: as §1
The nature of experiment [6]: Quantitative High-Throughput drug screen in 47 multiple myeloma cell lines against the NCATS MIPE library collection: JJN3_DSMZ cell viability assay (AID 1918966; note: nearly all actives have a fitted effect of over 50% in size). Put shortly: as §3
Experiment [7] in a line: Quantitative High-Throughput drug screen in 47 multiple myeloma cell lines against the NCATS MIPE library collection: Karpas25_ECACC cell viability assay (AID 1918968; note: nearly all actives have a fitted effect of over 35% in size). Put shortly: as §3
The nature of experiment [8]: Quantitative High-Throughput drug screen in 47 multiple myeloma cell lines against the NCATS MIPE library collection: KMS27_JCRB cell viability assay (AID 1918970). Note: nearly all actives have a fitted effect of over 30% in size. Particulars: KMS27 myeloma cells, CellTiter-Glo ATP viability, 48 h; viability (% of DMSO): at 45.8 µM (top of the series). The essentials:
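Each line is seeded at 500 cells per well and treated with library compounds for 48 hours under 37 °C, 5% CO2. CellTiter-Glo is then added for 5 min at room temperature before median relative luminescence is recorded.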

Experiment [9] is described as follows: Quantitative High-Throughput drug screen in 47 multiple myeloma cell lines against the NCATS MIPE library collection: KMS12PE_JCRB cell viability assay (AID 1918972). Note: nearly all actives have a fitted effect of over 30% in size. The essentials: as §1
Experiment [10] in a line: Quantitative High-Throughput drug screen in 47 multiple myeloma cell lines against the NCATS MIPE library collection: KMS20_JCRB cell viability assay (AID 1918973). Note: nearly all actives have a fitted effect of over 45% in size. The essentials: as §3
Experiment [11] is described as follows: Quantitative High-Throughput drug screen in 47 multiple myeloma cell lines against the NCATS MIPE library collection: KMS21BM_JCRB cell viability assay (AID 1918974). The conditions noted are these: ATP luminescence, 48 h; viability: at 45.8 µM (top of the series). The essentials: as §3
Experiment [12] can be described thus: Quantitative High-Throughput drug screen in 47 multiple myeloma cell lines against the NCATS MIPE library collection: KMS26_JCRB cell viability assay (AID 1918975). Note: nearly all actives have a fitted effect of over 45% in size. The essentials: (§4)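 Relative luminescence from CellTiter-Glo served as the viability signal, referenced to DMSO-treated (100%) and cell-free medium (0%) controls. Treatment lasted 48 hours at 37C with 500 cells per well.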

Experiment [13] in a line: Quantitative High-Throughput drug screen in 47 multiple myeloma cell lines against the NCATS MIPE library collection: MMM1_PLB cell viability assay (AID 1918976). Note: nearly all actives have a fitted effect of over 35% in size. Put shortly: (§5)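 ATP-based CellTiter-Glo luminescence after 48 h drug exposure (37 °C, 5% CO2) of 500 myeloma cells per well. DMSO-only wells set 100% viability, media-only wells 0%; MIPE 4.0 library added by pin tool.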

Experiment [14] in a line: Quantitative High-Throughput drug screen in 47 multiple myeloma cell lines against the NCATS MIPE library collection: MOLP8_DSMZ cell viability assay (AID 1918977). Note: nearly all actives have a fitted effect of over 45% in size. The essentials:
as §5

A short description of experiment [15]: Quantitative High-Throughput drug screen in 47 multiple myeloma cell lines against the NCATS MIPE library collection: NCIH929_DSMZ cell viability assay (AID 1918978). Note: nearly all actives have a fitted effect of over 35% in size. The essentials: as §5
Experiment [16] can be described thus: Quantitative High-Throughput drug screen in 47 multiple myeloma cell lines against the NCATS MIPE library collection: MM1S_ATCC cell viability assay (AID 1918980). Note: nearly all actives have a fitted effect of over 45% in size. Put shortly: as §5
The nature of experiment [17]: Quantitative High-Throughput drug screen in 47 multiple myeloma cell lines against the NCATS MIPE library collection: MM1R_ATCC cell viability assay (AID 1918981). Note: nearly all actives have a fitted effect of over 35% in size. The essentials:
as §5

Experiment [18] can be described thus: Quantitative High-Throughput drug screen in 47 multiple myeloma cell lines against the NCATS MIPE library collection: H1112_PLB cell viability assay (AID 1918967; note: nearly all actives have a fitted effect of over 30% in size). The essentials:
as §3

A short description of experiment [19]: Quantitative High-Throughput drug screen in 47 multiple myeloma cell lines against the NCATS MIPE library collection: KMS12BM_JCRB cell viability assay (AID 1918971). Note: nearly all actives have a fitted effect of over 35% in size. The essentials: as §4
Experiment [20] is described as follows: Quantitative High-Throughput drug screen in 47 multiple myeloma cell lines against the NCATS MIPE library collection: OCIMY1_PLB cell viability assay (AID 1918979). Note: nearly all actives have a fitted effect of over 35% in size. Put shortly:
as §5

Each structure is given as a SMILES string. Results filed as inconclusive are left out. The source made the active and inactive calls. Calls come from the whole dose curve; as a rule, active = well fitted curve in the direction sought with a large enough effect; inconclusive = small, poorly fitted or top-dose-only effect, or another doubt; inactive = no such curve, though single readings can be large; an effect the other way counts as inactive or inconclusive.
Potency is the fitted concentration of half-maximal effect.

Turning to `Cn1cc(C2=C(c3c4n(c5ccccc35)CCC(CN)C4)C(=O)NC2=O)c2ccccc21` (configuration not stated), the Potency in experiment [1] was 9.35 µM (active); in experiment [2] it was 7.43 µM (active); in [3] it was 10.5 µM (active); in experiment [4], 8.33 µM (active); in experiment [5], 3.72 µM (active); in experiment [6], 9.35 µM (active). The Potency in experiment [7] is 7.43 µM (active); in [8], 8.33 µM (active); in experiment [9], 8.33 µM (active); in [10] it was 6.62 µM (active); in experiment [11], 7.43 µM (active); in experiment [12], 18.7 µM (active). Besides, the Potency in [13] is 20.9 µM (active); in [14], 13.2 µM (active); in experiment [15], 7.43 µM (active); in experiment [16] it was 6.62 µM (active); in experiment [17] it was 11.8 µM (active).
With `Cc1ccc2nc(NCCN)c3ncc(C)n3c2c1`, the Potency was 8.33 µM (active) in experiment [1]; 2.64 µM (active) in experiment [2]; 8.33 µM (active) in experiment [3]; 3.32 µM (active) in experiment [4]; 5.9 µM (active) in experiment [5]; 1.66 µM (active) in experiment [6]. The Potency was 4.69 µM (active) in experiment [18]; 9.35 µM (active) in [7]; 6.62 µM (active) in [8]; 3.72 µM (active) in experiment [19]; 9.35 µM (active) in [9]; 6.62 µM (active) in [10]. Also, the Potency in experiment [12] was 2.64 µM (active); in experiment [13] it was 2.64 µM (active); in experiment [14], 4.18 µM (active); in experiment [15], 5.9 µM (active); in experiment [20], 14.8 µM (active); in [16], 1.66 µM (active). Moreover, in [17], the Potency is 3.32 µM (active).
With `NC(=NCCCCCCN=C(N)N=C(N)Nc1ccc(Cl)cc1)N=C(N)Nc1ccc(Cl)cc1`, the Potency in experiment [1] is 20.9 µM (active); in experiment [2], 5.9 µM (active); in [3], 8.33 µM (active); in experiment [4] it was 23.5 µM (active); in [5], 1.66 µM (active); in experiment [6], 3.32 µM (active). In addition, the Potency in experiment [18] is 2.64 µM (active); in experiment [7], 2.96 µM (active); in experiment [8], 16.6 µM (active); in experiment [19], 9.35 µM (active); in experiment [9], 16.6 µM (active); in experiment [10], 3.32 µM (active). Also, the Potency was 16.6 µM (active) in [12]; 20.9 µM (active) in experiment [13]; 8.33 µM (active) in experiment [14]; 3.32 µM (active) in [15]; 11.8 µM (active) in experiment [20]; 2.09 µM (active) in experiment [16]. Moreover, the Potency in experiment [17] is 7.43 µM (active).
Take `Oc1ccc(-c2ccc(-c3cc(Nc4cccc(CNC5CC5)c4)n[nH]3)cc2)c(O)c1`: the Potency is 0.833 µM (active) in experiment [1]; 0.743 µM (active) in experiment [2]; 1.87 µM (active) in experiment [3]; 0.264 µM (active) in [4]; 0.662 µM (active) in experiment [5]; 1.32 µM (active) in [6]. Also, the Potency is 1.05 µM (active) in experiment [7]; 0.743 µM (active) in experiment [8]; 2.64 µM (active) in experiment [19]; 1.05 µM (active) in [9]; 1.32 µM (active) in experiment [10]; 3.32 µM (active) in experiment [12]. The Potency in experiment [13] is 2.35 µM (active); in experiment [14] it was 2.09 µM (active); in [15], 1.18 µM (active); in [20], 9.35 µM (active); in experiment [16], 1.66 µM (active); in experiment [17] it was 2.35 µM (active).
In the case of `COc1cc(O)c2c(c1)C1OC1C[C@H](O)[C@H](O)C(=O)C=CC[C@H](C)OC2=O` (some centres not stated), the Potency is 0.469 µM (active) in [1]; 0.296 µM (active) in [2]; 3.72 µM (active) in experiment [3]; 2.96 µM (active) in experiment [4]; 2.96 µM (active) in experiment [5]; 5.26 µM (active) in [6]. In addition, the Potency was 5.26 µM (active) in [18]; 3.32 µM (active) in [7]; 7.43 µM (active) in experiment [8]; 11.8 µM (active) in experiment [9]; 1.18 µM (active) in experiment [10]; 1.87 µM (active) in experiment [12]. Besides, the Potency is 18.7 µM (active) in [13]; 0.418 µM (active) in experiment [14]; 1.48 µM (active) in [15]; 5.26 µM (active) in experiment [20]; 2.64 µM (active) in [17].
For the compound `CC(=O)NCC(=O)N1[C@H]2CC[C@H]1c1cc(Nc3ncc(C(F)(F)F)c(NC4CCC4)n3)ccc12`, the Potency in experiment [1] is 0.118 µM (active); in experiment [2], 0.526 µM (active); in experiment [3], 1.18 µM (active); in experiment [4], 0.332 µM (active); in [5], 0.935 µM (active); in experiment [6] it was 2.64 µM (active). For the same compound, the Potency in experiment [18] was 16.6 µM (active); in [7], 1.87 µM (active); in [8] it was 0.166 µM (active); in experiment [19], 9.35 µM (active); in experiment [9], 0.105 µM (active); in experiment [10], 1.32 µM (active). The Potency in [12] is 5.26 µM (active); in [13], 1.66 µM (active); in [14] it was 2.64 µM (active); in experiment [15], 0.935 µM (active); in experiment [20], 14.8 µM (active); in experiment [16], 3.32 µM (active). Besides, the Potency in experiment [17] is 2.35 µM (active).
Turning to `Cn1cc(CNCC2CCN(c3ncc(C(=O)NO)cn3)CC2)c2ccccc21`, the Potency in experiment [1] is 0.0166 µM (active); in experiment [2], 0.0662 µM (active); in experiment [3], 0.132 µM (active); in experiment [4], 0.0743 µM (active); in experiment [5] it was 0.001 µM (active); in [6], 0.0296 µM (active). The Potency in experiment [18] was 0.0332 µM (active); in [7], 0.0118 µM (active); in [8] it was 0.0166 µM (active); in experiment [19] it was 0.0235 µM (active); in experiment [9], 0.0372 µM (active); in [10] it was 0.0296 µM (active). In addition, the Potency in experiment [12] was 0.0166 µM (active); in [13], 0.0418 µM (active); in experiment [14], 0.0132 µM (active); in experiment [15], 0.0209 µM (active); in experiment [20] it was 0.105 µM (active); in [16] it was 0.0166 µM (active). For the same compound, the Potency in experiment [17] was 0.0148 µM (active).
In the case of `C[C@@H](Oc1ccc2[nH]nc(C=Cc3cnn(CCO)c3)c2c1)c1c(Cl)cncc1Cl`, the Potency entry in [1], in [4], in experiment [8] and in experiment [9] was “inactive” each time. Also, the Potency was 1.87 µM (active) in experiment [2]; 0.372 µM (active) in experiment [3]; 0.0935 µM (active) in [5]; 8.33 µM (active) in experiment [6]; 6.62 µM (active) in experiment [18]; 0.743 µM (active) in [7]. Further, the Potency in [19] was 23.5 µM (active); in [10], 4.18 µM (active); in experiment [12], 8.33 µM (active); in [13] it was 1.87 µM (active); in experiment [14], 0.469 µM (active); in experiment [15], 0.235 µM (active). Moreover, the Potency in experiment [20] is 11.8 µM (active); in experiment [16], 6.62 µM (active); in experiment [17], 2.64 µM (active).
